From PubChem BioAssay AID1159580 (chemical genetic matrix, 2015)
Hit rate of the full screen: of about 5,500 compounds, about 2,000 (36%) were called active. Another 18% or so got no clear call; they are omitted. Cut-off read from the data, not from the text of the source: active = normalized growth mostly below about 0.91 (no sharp cut-off); inconclusive = no clear call, values can overlap the other calls; inactive = mostly above about 0.92. The list shows a part of the results.

Experiment: chemical genetic growth profiling, strain panel (AID 1159580);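 note: tested at 20 µM; growth read once vehicle control cultures reached saturation at 30 °C; 1 = growth at the plate median or of vehicle wells; lower values mean less growth of the strain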
Conditions: S. cerevisiae deletion strains, growth OD
[1] = locus YHR030C, strain SLT2, hits give low values
[2] = locus YHR079C, strain IRE1, hits give low values
[3] = locus YJL095W, strain BCK1, hits give low values
[4] = locus YJR066W, strain TOR1, hits give low values
[5] = locus YLR113W, strain HOG1, hits give low values
[6] = locus YNL183C, strain NPR1, hits give low values
[7] = locus YOR231W, strain MKK1, hits give low values
[8] = locus YPL256C, strain CLN2, hits give low values

Measured: normalized growth

CC1(C)O[C@@H]2[C@@H](CO[C@@]3(COS(N)(=O)=O)OC(C)(C)O[C@@H]23)O1
inactive: locus YAL021C, strain ccr4, hits give low values 1.03 | locus YAL026C, strain drs2, hits give low values 1.03 | locus YAL030W, strain snc1, hits give low values 1.01 | locus YBL061C, strain skt5, hits give low values 1.01 | locus YBR009C, strain hhf1, hits give low values 0.983 | locus YBR023C, strain chs3, hits give low values 1.02 | locus YBR171W, strain sec66, hits give low values 1.01 | locus YBR231C, strain swc5, hits give low values 0.981 | locus YBR279W, strain paf1, hits give low values 1.02 | locus YCL011C, strain gbp2, hits give low values 1.01 | locus YCL016C, strain dcc1, hits give low values 1.04 | locus YCL069W, strain vba3, hits give low values 1.01 | locus YCR088W, strain abp1, hits give low values 1.01 | locus YDL005C, strain med2, hits give low values 1.02 | locus YDL040C, strain nat1, hits give low values 0.997 | locus YDR001C, strain nth1, hits give low values 1 | locus YDR069C, strain doa4, hits give low values 0.994 | locus YDR137W, strain rgp1, hits give low values 1.08 | locus YDR159W, strain sac3, hits give low values 0.94 | locus YDR195W, strain ref2 0.987 | locus YDR297W, strain sur2, hits give low values 0.992 | locus YDR334W, strain swr1, hits give low values 1.02 | locus YDR335W, strain msn5, hits give low values 1.02 | locus YDR392W, strain spt3, hits give low values 1.01 | locus YEL003W, strain gim4, hits give low values 0.99 | locus YEL037C, strain rad23, hits give low values 1 | locus YEL061C, strain CIN8 (second series), hits give low values 1 | locus YER015W, strain faa2, hits give low values 1.01 | locus YER016W, strain bim1, hits give low values 1.04 | locus YER111C, strain swi4, hits give low values 1.02 | locus YER155C, strain BEM2 (second series), hits give low values 1.02 | locus YFR010W, strain ubp6, hits give low values 0.983 | locus YGL167C, strain pmr1, hits give low values 1.01 | locus YGL173C, strain kem1, hits give low values 0.998 | locus YGL227W, strain vid30, hits give low values 1.01 | locus YGL240W, strain doc1, hits give low values 0.991 | locus YGL253W, strain hxk2, hits give low values 1 | locus YHR013C, strain ard1, hits give low values 1.07 | locus YHR027C, strain rpn1, hits give low values 1.01 | [1] 0.98 | [2] 0.965 | locus YHR142W, strain chs7, hits give low values 1.02 | locus YJL092W, strain hpr5, hits give low values 1.01 | locus YJL095W, strain BCK1 (second series), hits give low values 1.01 | [3] 0.974 | locus YJL115W, strain asf1, hits give low values 1.01 | locus YJL129C, strain trk1, hits give low values 1.01 | locus YJL154C, strain vps35, hits give low values 1 | locus YJL164C, strain tpk1, hits give low values 0.988 | locus YJL166W, strain qcr8, hits give low values 0.985 | locus YJL187C, strain SWE1, hits give low values 0.992 | [4] 0.942 | locus YKL160W, strain elf1, hits give low values 1.05 | locus YKR026C, strain gcn3, hits give low values 1 | locus YKR091W, strain srl3, hits give low values 0.999 | locus YLL001W, strain dnm1, hits give low values 0.987 | locus YLL026W, hits give low values 1 | locus YLL041C, strain sdh2, hits give low values 0.991 | locus YLR027C, strain aat2, hits give low values 1.01 | [5] 0.964 | locus YLR221C, strain rsa3, hits give low values 0.992 | locus YLR258W, strain gsy2, hits give low values 1.02 | locus YLR262C, strain YPT6 (second series), hits give low values 1.01 | locus YLR320W, strain mms22, hits give low values 0.956 | locus YLR342W, strain FKS1, hits give low values 1.03 | locus YLR357W, strain rsc2, hits give low values 1 | locus YLR370C, strain arc18, hits give low values 1.01 | locus YLR384C, strain iki3, hits give low values 1.03 | locus YML120C, strain ndi1, hits give low values 0.999 | locus YMR058W, strain fet3, hits give low values 1.01 | locus YMR125W, strain sto1, hits give low values 1 | locus YMR129W, hits give low values 1 | locus YMR205C, strain PFK2, hits give low values 0.981 | locus YMR231W, strain pep5, hits give low values 1 | locus YNL071W, strain lat1, hits give low values 1.01 | [6] 0.902 | locus YNL209W, strain ssb2, hits give low values 1.01 | locus YNL248C, strain rpa49, hits give low values 1.03 | locus YNL322C, strain KRE1 (second series), hits give low values 1.01 | locus YNR049C, strain mso1, hits give low values 0.99 | locus YOR001W, strain rrp6, hits give low values 0.965 | locus YOR070C, strain gyp1, hits give low values 1.01 | locus YOR080W, strain dia2, hits give low values 1.02 | locus YOR083W, strain WHI5, hits give low values 0.996 | locus YOR106W, strain vam3, hits give low values 1.04 | [7] 0.977 | locus YOR265W, strain rbl2, hits give low values 1 | locus YOR270C, strain vph1, hits give low values 1.06 | locus YOR290C, strain snf2, hits give low values 1.06 | locus YPL051W, strain arl3, hits give low values 1.07 | locus YPL078C, strain atp4, hits give low values 1.04 | locus YPL106C, strain sse1, hits give low values 1.07 | locus YPL240C, strain hsp82, hits give low values 1.01 | [8] 0.95

CC(=O)C(Sc1nc2ccccc2s1)C(C)=O
active: locus YER123W, strain YCK3, hits give low values 0.595 | locus YGR092W, strain DBF2, hits give low values 0.343 | [1] 0.63 | locus YJL157C, strain FAR1, hits give low values 0.68 | locus YKL067W, strain YNK1, hits give low values 0.694 | [5] 0.591 | locus YNL006W, strain LST8, hits give low values 0.901 | [6] 0.561 | [8] 0.6
inactive: locus YAR019C, strain CDC15, hits give low values 0.896 | locus YBL105C, strain PKC1, hits give low values 0.919 | locus YBR135W, strain CKS1, hits give low values 0.915 | locus YBR136W, strain MEC1, hits give low values 0.923 | locus YBR160W, strain CDC28, hits give low values 0.909 | locus YDL017W, strain CDC7, hits give low values 0.919 | locus YDL028C, strain MPS1, hits give low values 0.906 | locus YDL101C, strain DUN1, hits give low values 0.979 | locus YDL108W, strain KIN28, hits give low values 0.93 | locus YDL132W, strain cdc53, hits give low values 0.91 | locus YDL214C, strain PRR2, hits give low values 0.713 | locus YDR052C, strain DBF4, hits give low values 0.916 | locus YDR054C, strain cdc34, hits give low values 0.906 | locus YDR226W, strain ADK1, hits give low values 0.937 | locus YDR477W, strain SNF1, hits give low values 0.778 | locus YER133W, strain GLC7, hits give low values 0.812 | locus YFL009W, strain cdc4, hits give low values 0.892 | locus YFL029C, strain CAK1, hits give low values 0.9 | locus YFR003C, strain YPI1, hits give low values 0.926 | locus YFR019W, strain FAB1, hits give low values 0.836 | locus YFR028C, strain CDC14, hits give low values 0.922 | locus YGR040W, strain KSS1, hits give low values 0.798 | locus YGR052W, strain FMP48, hits give low values 0.667 | [2] 0.547 | locus YHR082C, strain KSP1, hits give low values 0.785 | locus YHR205W, strain SCH9, hits give low values 0.948 | locus YIL147C, strain SLN1, hits give low values 0.921 | [3] 0.521 | locus YJL128C, strain PBS2, hits give low values 0.918 | locus YJR016C, strain ILV3, hits give low values 0.916 | locus YJR066W, strain TOR1 (second series), hits give low values 0.795 | [4] 0.682 | locus YKL048C, strain ELM1, hits give low values 0.929 | locus YKL101W, strain HSL1, hits give low values 0.866 | locus YKL193C, strain SDS22, hits give low values 0.907 | locus YKL203C, strain TOR2, hits give low values 0.879 | locus YLR133W, strain CKI1, hits give low values 0.765 | locus YLR403W, strain SFP1, hits give low values 0.764 | locus YML070W, strain DAK1, hits give low values 0.699 | locus YMR001C, strain CDC5, hits give low values 0.91 | locus YMR205C, strain PFK2 (second series), hits give low values 0.749 | locus YMR277W, strain FCP1, hits give low values 0.892 | locus YNL020C, strain ARK1, hits give low values 0.739 | locus YNL161W, strain CBK1, hits give low values 0.906 | locus YNL207W, strain RIO2, hits give low values 0.937 | locus YNL222W, strain SSU72, hits give low values 0.907 | locus YNL307C, strain MCK1 (second series), hits give low values 0.807 | locus YOL078W, strain AVO1, hits give low values 0.908 | locus YOL136C, strain PFK27, hits give low values 0.694 | locus YOR061W, strain CKA2, hits give low values 0.752 | locus YOR119C, strain RIO1, hits give low values 0.827 | [7] 0.591 | locus YOR329C, strain SCD5, hits give low values 0.925 | locus YPL031C, strain PHO85, hits give low values 0.729 | locus YPL153C, strain RAD53, hits give low values 0.734 | locus YPL204W, strain HRR25, hits give low values 0.757 | locus YPL209C, strain IPL1, hits give low values 0.914 | locus YPR025C, strain CCL1, hits give low values 0.916 | locus YPR106W, strain ISR1, hits give low values 0.945 | locus YPR111W, strain DBF20, hits give low values 0.946 | strain NNK1, hits give low values 0.948 | strain TSCII, hits give low values 0.891
